Screens (PubChem BioAssay)
Shown are actives, neighbours in structure and some others; about 3.5% of the full set was active somewhere.
MITF inh – MITF inhibitors, primary screen, biochemical, AlphaScreen, human | AlphaScreen MITF homodimerization, bead proximity signal | inhibition, % at 2.6 µM | Microphthalmia-associated transcription factor (Homo sapiens), O75030 | hit rate 0.91% among 650,000 | AID 1259374, 2018; in the data active = inhibition above about 50%;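 also: 0% = vehicle wells with protein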
FBW7 activator – FBW7 E3 ligase activators, primary screen, biochemical, AlphaScreen, human | F-box/WD repeat-containing protein 7 (Homo sapiens), Q969H0 | AlphaScreen FBW7–phospho-cyclin E peptide binding, activator screen | normalized activity (activation), % at 26.1 µM | hit rate 0.13% among 650,000 | AID 1259310, 2017; in the data active = normalized activity above about 1.9%;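 also: purified mutant Fbw7 with reduced substrate affinity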
GPR151 ag – activators of human GPR151, primary screen, cell-based, PathHunter beta-arrestin, luminescence | G-protein coupled receptor 151 (Homo sapiens), Q8TDV0 | PathHunter beta-arrestin GPR151 cells | activation, % at 11.2 µM | hit rate 1% among 650,000 | AID 1508602, 2020; in the data active = activation above about 4.9%;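 also: 0% = median of compound wells and 100% = cells with positive control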
Target sequence (Q8TDV0 whole entry, looked up): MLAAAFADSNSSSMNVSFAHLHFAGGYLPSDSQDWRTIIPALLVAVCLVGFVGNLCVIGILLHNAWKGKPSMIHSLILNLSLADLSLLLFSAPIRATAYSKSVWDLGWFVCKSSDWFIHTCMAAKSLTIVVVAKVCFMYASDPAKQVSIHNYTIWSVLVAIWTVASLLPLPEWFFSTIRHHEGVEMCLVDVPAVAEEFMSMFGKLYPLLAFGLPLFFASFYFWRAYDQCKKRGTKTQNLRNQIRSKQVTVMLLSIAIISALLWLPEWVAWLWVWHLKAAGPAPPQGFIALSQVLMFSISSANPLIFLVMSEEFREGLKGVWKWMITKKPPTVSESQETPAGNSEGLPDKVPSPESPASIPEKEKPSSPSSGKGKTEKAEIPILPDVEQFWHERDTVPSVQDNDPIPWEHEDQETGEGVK
TEAD-YAP inh – TEAD-YAP interaction inhibition, primary screen, TEAD-YAP interaction inhibitor project, luminescence, HEK-TIYL cells | inhibition, % at 9.12 µM | TEAD-Gal4/YAP UAS-luciferase luminescence | AID 1259422, 2018 | hit rate 1.4% among 640,000; in the data active = inhibition above about 32%;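 also: 0% = median of test compound wells and 100% = reference inhibitor wells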
GPR151 conf act – GPR151 activators, triplicate retest, confirmation, cell-based, PathHunter beta-arrestin, luminescence. shares compounds with GPR151 ag. activation, % at 11.2 µM. GPR151 PathHunter beta-arrestin cells, 90 min; % of EA-reagent control over plate median. 6,700 tested, under 10 active;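 active = mean percent activation across replicates above the confirmation screen cutoff of 4.91%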
GPR119 counter – GPR119 activators in beta-arrestin cells, counter-screen for GPR151 activator project, cell-based, PathHunter beta-arrestin, luminescence, triplicate; shares compounds with GPR151 ag; activation, % at 11.2 µM; hit rate 0.3% among 6,700; 90 min; 0 = compound-well median, 100 = enzyme-acceptor control;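 active = mean percent activation in the counterscreen above 29.09%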;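 also: counterscreen on off-target GPR119 to flag nonselective hits from the GPR151 activator screen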
Starred values were filed as active, the others as inactive; x = no result given.

SMILES	MITF inh	FBW7 activator	GPR151 ag	TEAD-YAP inh	GPR151 conf act	GPR119 counter
COc1cccc2cc(C(=O)/C=C/c3cccc(F)c3)c(=O)oc12	-6	0	5.4*	-2	0	1
COC(=O)c1ccccc1OCCOCCOc1cccc2cccnc12	1	0	1	-7	x	x
COc1ccc(-c2cc3nc4c(c(N5CCOCC5)n3n2)CCCC4)cc1	9	0	0	5	x	x
COCCNC(=O)Cc1ccc(NC(=O)COc2ccc(F)cc2)cc1	-2	0	-2	-7	x	x
OCCC1CCCCN1c1ccnc2c(-c3ccsc3)cnn12 (stereo not drawn)	-9	0	5.4*	-54	0	0
O=C(COC(=O)c1ccc2c(c1)C(=O)N(C1CCCCC1)C2=O)c1ccccc1	-8	0	0	5	x	x
O=C1/C(=C/c2ccccc2)SC(=Nc2ccccc2)N1C1CCCCC1	4	0	0	-27	x	x
CCOCCc1nnc(NC(=O)CC(c2ccccc2)c2ccccc2)s1	20	1	8.6*	2	0	9
CCC(C)(C)NC(=O)COC(=O)c1cccs1	-9	0	1	-11	x	x
c1ccc(CCCN2CCN(C3CCN(Cc4ccccc4)CC3)CC2)cc1	-5	0	0	-8	x	x
CC(C)C(NC(=O)C1CCCCC1)C(=O)Nc1ccncc1 (stereo not drawn)	-2	0	5.6*	6	0	9
COc1cccc(N/C=C(/C#N)c2nc(-c3cccc(OC)c3)cs2)c1	-9	0	1	3	x	x
O=C(CC1CCC1)NCc1ccccc1	-4	0	1	-3	x	x
Cc1cccc(-c2nc(CCNC(=O)Cc3ccccc3)cs2)c1	-2	0	5.8*	-1	1	5
CC(C(=O)Nc1ccc(Br)cn1)N1Cc2ccccc2C1=O (stereo not drawn)	-1	0	7.2*	85*	0	-2
CCOC(=O)c1sc2ncn(Cc3ccc(C(F)(F)F)cc3)c(=O)c2c1C	9	0	6.2*	-3	1	11
O=C(CN1CCOCC1)Nc1sc2c(c1C(=O)c1ccccc1)CCCC2	-8	0	0	7	x	x
Cc1cccc(NC(=O)NCc2noc3ccccc23)n1	-7	0	5.6*	1	0	-2
CCC(C(=O)NCCOC)n1cc(C=O)c2ccccc21 (stereo not drawn)	2	0	3	-7	x	x
O=c1ccc2cc(S(=O)(=O)NCc3ccco3)ccc2o1	-41	0	1	-1	x	x
CC(=O)c1cccc(-c2nc(Nc3ccccc3)c3ncn(-c4ccsc4)c3n2)c1	-20	0	1	-4	x	x
O=c1cc(Nc2ccc3c(c2)OCO3)[nH]c(=O)n1-c1ccc(Br)cc1	9	0	22*	4	0	4
O=C(Nc1ccc2oc(-c3ccc(Br)cc3)nc2c1)c1cc([N+](=O)[O-])ccc1Cl	16	1	6.6*	-8	0	3
COCC(=O)NC1CCN(C(=S)Nc2ccc(Cl)cc2)CC1	3	0	7.4*	0	1	8
COCCNC(=O)C1=CC(c2ccc(OC)cc2)=NS(=O)(=O)N1C	8	0	1	0	x	x
CCC(C)CC(=O)Nc1nc2c(s1)C(=O)CC(C(=O)N(C)C(C)C)C2 (stereo not drawn)	-1	0	7.1*	-7	0	1
O=[N+]([O-])c1cccc(Cl)c1CSc1nnnn1-c1ccccc1	7	0	6.2*	7	0	2
COc1ccc(/C(O)=C2\C(=O)C(=O)N(c3nnc(C)s3)C2c2ccc(OC)c(OC)c2)cc1 (stereo not drawn)	-10	0	1	-14	x	x
CC(NC(=O)c1ccc(N(Cc2ccccc2)S(C)(=O)=O)cc1)c1ccccc1 (stereo not drawn)	-1	0	1	0	x	x
